An excerpt weighted towards active compounds, which were near 12% of everything screened.
Pf growth 96h – P. falciparum growth inhibition at 96 hour, primary screen for plastid delayed-death inhibitors; Potency, µM (highest dose often 28.7 µM), for the others: at the top dose activity change, negative = inhibition, actives largely listed as inhibitors; 6.9% of 320,000 active; AID 504834; P. falciparum luciferase reporter growth, 96 h; note: % is set by controls: 0 for no effect and ±100 for the full control effect
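Compounds incubated with erythrocytes infected by luciferase-expressing P. falciparum (2% hematocrit, 0.05% parasitemia final) for 96 hours, 37 C in 5% CO2. Growth inhibition scored as decreased luciferase luminescence.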
SARS PLP yeast – inhibitors of SARS-CoV papain-like protease in yeast; S. cerevisiae expressing SARS-CoV PLpro, growth rescue; Potency, µM (top dose mostly 32.9 µM), inactives show at the top dose activity, positive = growth rescue, most hits filed as activators; 0.19% of 330,000 active; AID 485353; calls by dose curve; note: 0% is about no effect; nearly all actives have a fitted effect of over 55% in size
AMA1-RON2 inh – AMA1-RON2 (P. falciparum) interaction inhibition; AlphaScreen AMA1-biotinylated RON2 peptide binding; Potency, µM (series often up to 58.2 µM), for inactives: at the top dose activity change, negative = inhibition, actives largely listed as inhibitors; 0.2% of 360,000 active; AID 720542;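 note: 0% = vehicle wells and -100% = peptide control; nearly all actives have a fitted effect of over 45% in size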
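AMA1 (3D7) with his tag at 25 nM final met compounds first, then biotinylated RON2 peptide at 25 nM; detection used donor plus acceptor beads, 10 µg/mL apiece, read by AlphaScreen after 30 min at room temperature.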
HCV inh – blocks hepatitis C virus; Huh7.5.1 HCVcc-Cre infection, luciferase reporter, 44 h; Potency, µM (titrated, usually from 41.8 µM), for the others: top-dose activity change, negative = inhibition, actives largely listed as inhibitors; 3.4% of 340,000 active; note: % is set by controls: 0 for no effect and ±100 for the full control effect
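Whole-lifecycle infectious HCVcc-Cre system; cells 1,000/well, compound then virus (~0.5 moi) added 4 h after plating, 44 h culture. Luciferase read 15 sec following 15 min substrate incubation, room temp.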
NS1 function inh – blocks influenza NS1 protein function; Potency, µM (highest dose often 46.1 µM), inactives show at the highest dose activity, positive = more growth; 0.4% of 270,000 active; calls by dose curve; note: actives are rising curves; nearly all actives have a fitted effect of over 50% in size
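Read-out: OD600 growth recovery of NS1-expressing budding yeast. Cells grown overnight at 30C in -URA glucose medium, washed, resuspended and diluted 1:100 in 2% galactose assay medium, pH 6.0. Same strain lacking NS1 served as positive control.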
Pf growth 48h – P. falciparum growth inhibition at 48 hours (one generation). P. falciparum luciferase growth in erythrocytes, 48 h. Potency, µM (doses to about 28.7 µM), for inactives: at the highest dose activity change, negative = inhibition, actives largely listed as inhibitors. 5.9% of 310,000 active; note: % is set by controls: 0 for no effect and ±100 for the full control effect
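Luminescence readout; reporter = integrated firefly luciferase in P. falciparum. RBC culture at 2% hematocrit, 0.1% parasitemia final, 37 C/5% CO2; decreased signal taken as growth inhibition.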
* hit, by the source's call; ? = inconclusive; · = no result given; [ ] = another dose, or the depositor's remark. Unless noted, calls come from the whole dose curve; as a rule, active = well fitted curve in the direction sought with a large enough effect; inconclusive = small, poorly fitted or top-dose-only effect, or another doubt; inactive = no such curve, though single readings can be large; an effect the other way counts as inactive or inconclusive. Potency is the fitted concentration of half-maximal effect.

SMILES	Pf growth 96h	SARS PLP yeast	AMA1-RON2 inh	HCV inh	NS1 function inh	Pf growth 48h
COc1ccccc1C(CNC(=O)c1ccco1)N1CCCC1 (centres undefined)	20%	-2%	53%	14%	·	-8%
CC12CCC(O)CC1CCC1C2CCC2(C)C(C3=CC(=O)OC3)CCC12O (centres undefined)	·	·	7%	5µM*	·	·
CC(=O)N1CCN(c2ccc(NCc3ccc4c(c3)OCO4)cc2)CC1	188%	-6%	1%	-17%	?	-29%
CCCOC1CCCN(C(=O)CCc2nnc(CCCCc3ccccc3)o2)C1 (centres undefined)	?	-1%	-2%	?	-2%	?
COCCn1ccc2c(OCC(=O)NCc3ccc(C)cc3)cccc2c1=O	-17%	5%	6%	6%	·	?
Cc1nonc1NC(=O)CSc1nc2c(C)cccc2cc1C#N	10µM*	-7%	16%	?	·	?
CN1CCN(c2ccc(NC(=O)c3cc4ccccc4o3)cc2)CC1	-2%	-1%	-8%	?	7%	1%
O=[N+]([O-])c1ccc(N2CCN(C(=S)Nc3ccccc3)CC2)cc1	-15%	2%	4%	28%	·	2.1µM*
CCCCC1CN2CCc3c([nH]c4ccccc34)C2(C)C1 (centres undefined)	23%	1%	-17%	?	11%	?
CCCN(CCC)C(C(=O)Nc1cccc(OC)c1)c1ccccc1 (centres undefined)	13µM*	0%	-12%	?	-17%	?
O=C(O)CCC(=O)N1CCc2cc(S(=O)(=O)Nc3ccc4c(c3)OCCO4)ccc21	13µM*	-5%	-2%	1%	15%	·
CC(C)CCn1c(COc2ccccc2)nn(CCC#N)c1=S	1%	-1%	9%	-6%	4%	-5%
Cc1ccc(Cn2nnc3c(=O)[nH]c(C4CCN(C(=O)c5cccs5)CC4)nc32)cc1	0%[5.75 µM]	3%	6%	-4%	-21%	13µM*
Cc1ccc(C)n1-c1c(C(=O)NN)cnn1-c1ccccc1	?	2%	30%	5%	·	10µM*
COc1cccc(CNC(=O)C2CCN(S(=O)(=O)c3ccc(Br)s3)CC2)c1	23%	-2%	-9%	?	-9%	?
Cc1ccc(Cl)cc1S(=O)(=O)N1CCC(C(=O)NC2CCN(Cc3ccccc3)CC2)CC1	0%	-2%	-6%	?	-7%	7.4µM*
Cc1cccc(NC(=O)c2ccc([N+](=O)[O-])o2)c1C	-11%	-3%	6%	?	·	15%
O=C(CSc1cccc[n+]1[O-])NN(c1ccccc1)c1ccccc1	17%	0%	0%	2%	4%	17%
COc1ccc(-n2nc(C(=O)NCC(=O)N3CCN(c4ccccc4OC)CC3)c3ccccc3c2=O)cc1OC	?	-1%	14%	-26%	-1%	1.7µM*
COc1cccc(CN(C)CC(=O)Nc2ccccc2C(C)C)c1	-12%	1%	-16%	-18%	·	?
O=C(Nc1ccccc1N1CCCC1)c1ccc([N+](=O)[O-])o1	4.1µM*	-6%	-18%	?	-14%	9.3µM*
Cc1ccc(C(=O)Nc2ccccc2N2CCN(C(=O)C(C)C)CC2)cc1	·	-1%	-16%	-16%	-67%	9.3µM*
COc1ccc(-c2nn(CCC#N)cc2C(=O)NCc2ccccc2)cc1OC	12µM*	0%	-5%	1%	16%	232%
COc1ccc(S(=O)(=O)N(C)C[C@H]2OCc3cn(nn3)CCCC(=O)N([C@@H](C)CO)C[C@@H]2C)cc1	·	·	20%	·	·	·
C[C@@H](C(=O)O)[C@@H]1C[C@@]1(C)[C@@H](NC(=O)OCc1ccccc1)c1ccccc1	-15%	-1%	-2%	-7%[8.37 µM]	6%	32%
Cc1nn(-c2ccccc2)c(C)c1C(=O)OC(C)C(=O)NC1CCCCC1 (centres undefined)	·	-2%	0%	13µM*	·	·
O=C(Nc1ccc(NC(=O)c2ccco2)c(Cl)c1)c1ccc2c(c1)OCCO2	165%	1%	2%	?	-45%	109%

High-throughput results (PubChem BioAssay)
